Source: PubChem (National Center for Advancing Translational Sciences (NCATS))
Mito fusion act: blocks mitochondrial division or promotes mitochondrial fusion; 320,000 compounds, 0.23% hits; S. cerevisiae fusion-defective mutant growth rescue, CellTiterGlo 48 h; AID 485298; Potency, µM (titrated, usually from 46.1 µM), for the others: top-dose growth rescue (activation), most hits filed as activators; note: % of control where 0% means no effect; nearly all actives have a fitted effect of over 45% in size
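Growth-rescue viability read-out: after 48 h at the non-permissive 37C in glycerol/ethanol YPEG, yeast mitochondrial fusion mutants are measured by CellTiterGlo luminescence; compounds (23 nl pinned per well) restoring growth score as division inhibitors or fusion activators.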
SW480 rereplic: induces DNA re-replication in SW480 colon adenocarcinoma cells. SW480 DNA re-replication, Hoechst DNA content imaging, 48 h. Potency, µM (doses to about 46.1 µM), for the others: at the top dose re-replication activation, actives largely listed as activators. 340,000 compounds, 1.8% hits. AID 624297; note: % of control where 0% means no effect; nearly all actives have a fitted effect of over 55% in size
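Image-based DNA-content assay: after two days of treatment, nuclei were labelled with the DNA dye Hoechst and imaged, and hits were compounds raising the count of nuclei showing high fluorescence intensity.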
AT treatment: potential ataxia-telangiectasia treatment. F2112 A-T fibroblasts, KAP-1 phosphorylation AlphaLISA; neocarzinostatin DNA damage 30 min before lysis. Potency, µM (titrated, usually from 57.5 µM), for inactives: top-dose activation, actives largely listed as activators. 320,000 compounds, 0.19% hits; note: % of control where 0% means no effect; nearly all actives have a fitted effect of over 45% in size
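ATM-like activity read as KAP-1 phosphorylation via AlphaLISA donor/acceptor antibody pairs after lysis and 6 hr at 25C. Cells were ATM-null patient fibroblasts (F2112, hTERT), dosed 60 min, then exposed to the DSB inducer NCS for 30 min.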
MCF10A rerep: DNA re-replication induction in MCF 10a cells; MCF 10A DNA re-replication, Hoechst nuclear intensity, 48 h; Potency, µM (series often up to 46.1 µM), for inactives: at the top dose activity, positive = re-replication, usual class: activators; 350,000 compounds, 2.9% hits; AID 624296; note: % of control where 0% means no effect; nearly all actives have a fitted effect of over 50% in size
a7 integrin act: activators of alpha7 integrin expression for muscular dystrophy; alpha7betagal myoblasts, beta-gal FDG fluorescence, 48 h; Potency, µM (top dose mostly 38.3 µM), for the others: at the highest dose activation, usual class: activators; 350,000 compounds, 0.064% hits;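 note: 100% = response of the positive control SU9516; nearly all actives have a fitted effect of over 60% in size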
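alpha7betagal+/- myoblasts (passage 13, 250/well) treated 48 h at 37C with compounds at 1:260 dilution of DMSO stock. Lysed, then beta-galactosidase activity read as FDG fluorescence (ex 480/em 540) after 30 min, with pre-read for autofluorescence.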
Numbers without * were called inactive; ? = inconclusive; . = not tested or not shown; [ ] = another dose, or the depositor's remark. The list is not random: actives were taken first. Their share in the collection is about 4.2%. Calls come from the whole dose curve; as a rule, active = well fitted activation curve with a large enough effect; inconclusive = small, poorly fitted or top-dose-only effect; inactive = no such curve, though single readings can be large or run the other way. Potency is the fitted concentration of half-maximal effect.

SMILES	Mito fusion act	SW480 rereplic	AT treatment	MCF10A rerep	a7 integrin act
O=C(Nc1cccnc1)c1cc(-c2cccc(Br)c2)nc2ccccc12	-5.5%	3.2%	6.9%	?	-18.1%
CCN(CC)c1ccc(/C=C/C(=O)C2C(=O)C=C(C)OC2=O)cc1 (stereo not given)	0.4%	?	-2.4%	18.4µM*	-7.8%
Cc1cc(C)c(C)c(S(=O)(=O)N2CCN(c3ncnc4ccccc34)CC2)c1C	17.8µM*	1.4%	2.2%	18.4µM*	0.0%
COCCN1CCN(c2cc(-c3ccccc3)nc3cc(-c4cccc(F)c4)nn23)CC1	?	?	8.4%	20.6µM*	-1.7%
CCCCCCN1C[C@@H](n2cc(COC(=O)c3ccccc3)nn2)[C@H](O)C[C@@H]1c1ccccc1	.	.	.	.	24.9%
CCOC(=O)CN1C(=O)S/C(=C\c2ccc(-c3ccc(C(=O)O)c(Cl)c3)o2)C1=O	3.9%	0.651µM*	5.1%	23.1µM*	-2.8%
COc1ccc(S(=O)(=O)N2CCC(C(=O)NCCC(=O)Nc3cccc(Cl)c3)CC2)cc1	5.9%	?	5.2%	20.6µM*	21.7%
CCC(C)c1ccccc1N1CC(C(=O)NCCc2ccc(OC)c(OC)c2)CC1=O (stereo not given)	-0.5%	-42.9%	-3.1%	-2.0%	17.3%
COc1ccc(NS(=O)(=O)c2cc(C(=O)N(C)CCc3ccccn3)ccc2Cl)cc1	.	117.1%	.	11.1%	26.1%
C#CCOCCOCCOCCNc1nc(N2CCN(C(=O)CCCCCCCCCCNC(=O)[C@H](CCCCN)n3cc(C)nn3)CC2)nc(N2CCN(C(=O)CCCCCCCCCCNC(=O)[C@H](CCCN=C(N)N)n3cc(C[C@@H](C)CC)nn3)CC2)n1	7.0%	-13.4%[9.22 µM]	9.2%	?	-8.7%
O=C(NN1C(=O)c2cc(Br)ccc2NC1c1ccccc1Cl)c1ccncc1 (stereo not given)	-25.6%	20.6µM*	1.6%	6.0%	-13.1%
CCCc1cc(NCC2CCCO2)n2c(nc3ccccc32)c1C#N (stereo not given)	9.9%	?	18.8%	16.4µM*	-3.1%
COC(=O)c1ccc(C(=O)NC2CCCc3c2cnn3-c2ccccc2F)nc1 (stereo not given)	11.2%	18.4µM*	-3.1%	14.6µM*	-36.5%
C[C@@H]1CCCCO[C@@H](CN(C)C(=O)C2CCCCC2)[C@@H](C)CN([C@H](C)CO)C(=O)c2cc(NC(=O)NC3CCCCC3)ccc2O1	.	.	.	.	20.7%
COC(=O)[C@@H]1C[C@]2(OC(=O)c3ccccc3)C=CC(=O)C[C@@H]2N1C(=O)OCc1ccccc1	10.6%	20.6µM*	-1.3%	16.4µM*	-47.0%
COc1cc(/C=N/Nc2nc(Nc3ccc(C)cc3)nc(-n3nc(C)cc3C)n2)cc(OC)c1OC	-4.9%	13µM*	2.4%	?	?
O=C(c1ccc2c(c1)CCN2S(=O)(=O)c1ccccc1)N1CCN(c2ccccc2F)CC1	7.2%	-4.1%	0.3%	5.3%	-4.6%
Cc1c(OCC(=O)NCC(O)c2ccccc2)ccc2c(-c3ccccc3)cc(=O)oc12 (stereo not given)	4.0%	17.8%	6.6%	44.7%	-52.1%
O=c1[nH]c2ccccc2nc1/C=C/c1ccccc1	0.0%	?	4.1%	3.66µM*	32.5%
Oc1ccc(COc2cccc3ccccc23)c2cccnc12	-16.4%	.	9.9%	.	.
CSc1ccc(/C=N/NC(=O)c2ccccc2Cl)cc1	-4.9%	?	0.7%	23.1µM*	1.4%
O=C(N/N=C1/CC2C=CCC12)c1cccs1 (stereo not given)	0.8%	2.1%	10.2%	-0.4%	25.8%
CC(=O)Nc1cccc(Oc2ncnc3scc(-c4ccc(C(C)C)cc4)c23)c1	-12.9%	?	6.2%	23.1µM*	20.2%
Cc1ccc(NC(=O)CCNS(=O)(=O)c2cc(Br)cnc2N)cc1Cl	-7.7%	6.8%	13.6%	18.4µM*	12.1%
COc1ccccc1NC(=O)COn1nnc2ccc(S(=O)(=O)N3CCOCC3)cc21	28.0%	1.3%	1.0%	-9.6%	-31.5%
SMILES	Mito fusion act	SW480 rereplic	AT treatment	MCF10A rerep	a7 integrin act
Cc1ccc(C(=O)Nc2cccnc2)cc1C	.	.	.	.	9.1%
COc1cc(/C=N/NC(=O)c2cncc(Br)c2)cc([N+](=O)[O-])c1O	1.7%	4.11µM*	-0.4%	0.9%	27.1%
CN1CCN(c2ccc(NC(=O)c3ccc([N+](=O)[O-])o3)cc2Cl)CC1	21.6%	1.46µM*	-6.5%	1.46µM*	-43.4%
CCOC(=O)C1=C(O)/C(=C/c2cc(OC)c(O)c(OC)c2)SC1=Nc1ccc(OC)cc1	0.2%	?	-5.7%	16.4µM*	16.9%
CCCCCCCCCCCCCCCC[n+]1cccc(C(=O)N(CC)CC)c1	-34.0%	20.6µM*	-0.9%	?	-60.2%
COc1ccc2nc(NC(=O)c3ccco3)sc2c1	18.8%	3.5%	28.6%	-2.3%	-5.1%
Cc1cccc(Cc2cnc(NC(=O)C3=NCCN3)s2)c1	-0.6%	3.3%	3.0%	15.7%	-39.1%
CN(C)CCCNC(=O)C[C@H]1C[C@H](C(=O)N2CCCCC2)[C@@]2(C)c3[nH]c4cc(CCC(=O)N(C)C)ccc4c3CCN2C1=O	.	-5.0%	4.4%	?	8.5%
O=[N+]([O-])c1ccc(/C=N/N2CCN(c3ccncc3S(=O)(=O)N3CCCCC3)CC2)cc1	-0.8%	-8.8%	7.0%	2.1%	17.5%
COc1ccc(Cc2nnc(SCC(=O)Nc3cc(Cl)ccc3OC)[nH]c2=O)cc1	-8.7%	-2.0%	-2.1%	11.1%	11.9%
CNC(=O)c1c(NC(=O)c2ccc(S(=O)(=O)N3CCCC3)cc2)sc2c1CCN(C(C)C)C2	1.6%	.	-8.6%	.	.
O=C(Nc1cc(-c2ccccc2)nn1-c1c(Cl)cccc1Cl)c1ccc(F)cc1	.	0.7%[9.22 µM]	13.4%	14.6µM*	-8.4%
COc1ccc(-c2c3c(=O)n(C)c(=O)n(C)c3cn2-c2ccc(O)cc2)cc1	-3.9%	-9.9%	31.6µM*	1.6%	-10.9%
COc1cccc(-c2cc(C(=O)Nc3cc(OC)c(OC)c(OC)c3)no2)c1	?	?	0.5%	3.66µM*	-1.7%[7.66 µM]
Cc1cc([N+](=O)[O-])ccc1-c1ccc(C2Nc3ccccc3C(=O)N2O)o1 (stereo not given)	2.6%	?	-10.6%	10.3µM*	-21.4%
S=C(NCCN1CCCCC1)Nc1ccc(Br)cc1	-11.7%	16.4µM*	-2.8%	-0.3%	-41.8%
COc1ccc(OC)c(C2C(C#N)=C(N)Oc3cc(N)ccc32)c1 (stereo not given)	-4.7%	?	-1.8%	-180.3%[0.0737 µM]	-16.2%
Cc1cccc(Nc2ncnc(N)c2[N+](=O)[O-])n1	4.4%	0.4%	-5.2%	0.0%	?
O=C(CSc1ncnc2c1nnn2Cc1ccccc1)NC1CCCC1	-4.5%	-0.7%	-0.2%	18.2%	-1.6%
Cc1ccc(C(=O)NC(=S)NNS(=O)(=O)c2ccccc2)cc1	-7.9%	-3.0%	2.7%	?	-11.6%
O=c1[nH]c(-c2ccccc2)nc(-c2ccccc2)c1Cl	.	-6.4%	.	-7.2%	60.0%
CC1CCCN(C2=NC(=O)/C(=C/c3cn(-c4ccccc4)nc3-c3cccc(S(=O)(=O)N(C)C)c3)S2)C1 (stereo not given)	1.1%	0.2%	-1.1%	?	-31.4%
COc1ccc(/C=C2\CCCc3c2nc2ccccc2c3C(=O)O)cc1OC	1.7%	.	26.9%	.	.
CCOc1ccc(NC(=O)C(C)Oc2ccccc2C(=O)Nc2cccc(Cl)c2Cl)cc1 (stereo not given)	2.8%	16.3%	0.0%	?	14.6%
